{"source": "PubChem BioAssay AID2427", "about": "(National Center for Advancing Translational Sciences (NCATS), 2010)", "note": "Calls of active or inactive are those of the source.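 Rule for the calls: active = melting temperature shift above 3 C; inconclusive = shift above 1 C but not above 3 C; inactive = the rest.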"}
{"target": "15-hydroxyprostaglandin dehydrogenase [NAD(+)] (Homo sapiens) (UniProt P15428)", "sequence (P15428 whole entry, looked up)": "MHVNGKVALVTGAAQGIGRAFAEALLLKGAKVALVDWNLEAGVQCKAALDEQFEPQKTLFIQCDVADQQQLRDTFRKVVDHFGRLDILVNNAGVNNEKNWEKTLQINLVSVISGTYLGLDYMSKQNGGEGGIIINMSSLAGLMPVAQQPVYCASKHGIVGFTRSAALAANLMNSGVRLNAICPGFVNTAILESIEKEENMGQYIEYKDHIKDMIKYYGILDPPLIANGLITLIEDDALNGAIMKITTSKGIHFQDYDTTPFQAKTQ", "assay": "Thermal Shift Assay for Inhibitors of HPGD (15-Hydroxyprostaglandin Dehydrogenase)", "conditions": "Recombinant HPGD thermal shift, SYPRO orange DSF, at 250 µM, stronger effect = higher value", "procedure": "(§1) Assay Overview: Human 15-Hydroxyprostaglandin dehydrogenase (HPGD) catalyzes the inactivation of prostaglandin E2, and plays a major role in cancer biology by antagonizing the oncogenic potential of cyclooxygenase type 2 (COX2). Studies to assess the stability of human 15-PGDH in presence of compounds was performed as described (Niesen et al., 2007) with variations. References 1. Myung SJ, Rerko RM, Yan M, Platzer P, Guda K, Dotson A, Lawrence E, Dannenberg AJ, Lovgren AK, Luo G, Pretlow TP, Newman RA, Willis J, Dawson D, Markowitz SD. 15-Hydroxyprostaglandin dehydrogenase is an in vivo suppressor of colon tumorigenesis. Proc Natl Acad Sci U S A. 2006 Aug 8;103(32):12098-102. 2. Yan M, Rerko RM, Platzer P, Dawson D, Willis J, Tong M, Lawrence E, Lutterbaugh J, Lu S, Willson JK, Luo G, Hensold J, Tai HH, Wilson K, Markowitz SD. 15-Hydroxyprostaglandin dehydrogenase, a COX-2 oncogene antagonist, is a TGF-beta-induced suppressor of human gastrointestinal cancers. Proc Natl Acad Sci U S A. 2004 Dec 14;101(50):17468-73. 3. Yang L, Amann JM, Kikuchi T, Porta R, Guix M, Gonzalez A, Park KH, Billheimer D, Arteaga CL, Tai HH, Dubois R, Carbone DP, Johnson DH. Inhibition of Epidermal Growth Factor Receptor Signaling Elevates 15-Hydroxyprostaglandin Dehydrogenase in Non-Small-Cell Lung Cancer. Cancer Res. 2007 Jun 15;67(12):5587-5593. 4. Niesen FH, Berglund H, Vedadi M: The use of differential scanning fluorimetry to detect ligand interactions that promote protein stability. Nature protocols 2007; 2:2212-2221 NIH Chemical Genomics Center [NCGC] Structural Genomics Consortium [SGC]\n(§2) HPGD was diluted to a final assay concentration of 1 uM in 100 mM Tris buffer, pH 8.0, containing 0.01% Tween-20 and 1:1000 SYPRO orange dye. The final assay volume is 10 ul, with or without 200 uM of either NAD+ or NADH. Compounds were added 1:5 from appropriate stock solutions in 10% (v/v) DMSO to comprise either 50 or 250 uM final concentrations. Heat denaturation curves were recorded using a RT-PCR instrument (Mx3005p, Agilent) applying a temperature gradient of 2 degree C/min. Analysis of the data was performed using DSF Analysis vers. 2.5 (ftp://ftp.sgc.ox.ac.uk/pub/biophysics) and Prism 5.0 (GraphPad Software, Inc.)"}
{"smiles": "O=C(CSc1nc(-c2ccccc2)nn1C(=O)c1ccccc1)Nc1cccc([N+](=O)[O-])c1", "thermal shift (delta Tm)": "4 C (active)"}
{"smiles": "Cc1cc(-c2nnc3n2CCCCC3)c(C)n1-c1ccccc1", "thermal shift (delta Tm)": "5 C (active)"}
{"smiles": "O=C(c1ccc2c(c1)OCCO2)N1CCCCC1", "thermal shift (delta Tm)": "3.5 C (active)"}
{"smiles": "Cc1ccccc1CSc1nc2ccccc2c(=O)[nH]1", "thermal shift (delta Tm)": "6.1 C (active)"}
{"smiles": "COCCNC(=O)C1CCC(Cn2c(=S)[nH]c3ccccc3c2=O)CC1", "note": "(stereo not given)", "thermal shift (delta Tm)": "3.7 C (active)"}
{"smiles": "Cc1ccc(-c2n[nH]c(=S)n2/N=C/C=C\\c2ccccc2[N+](=O)[O-])cc1", "thermal shift (delta Tm)": "4.5 C (active)"}
{"smiles": "CCN(CC)C(=O)c1sc2nc(-c3cccs3)cc(-c3ccc(Cl)cc3)c2c1N", "thermal shift (delta Tm)": "0.9 C (inactive)"}
{"smiles": "COc1ccc2cc(C(=O)N3CCCCCC3)sc(=O)c2c1OC", "thermal shift (delta Tm)": "3.2 C (active)"}
{"smiles": "CC1CCCN(C(=O)c2ccc(COc3ccccc3Br)cc2)C1", "note": "(stereo not given)", "thermal shift (delta Tm)": "3.8 C (active)"}
{"smiles": "O=C(c1ccc2c(c1)OCO2)N1CCc2ccccc2C1", "thermal shift (delta Tm)": "3.3 C (active)"}
{"smiles": "Fc1ccccc1CSc1nc2ncc(Br)cc2[nH]1", "thermal shift (delta Tm)": "7.6 C (active)"}
{"smiles": "O=C(CSc1nc2ncc(Br)cc2[nH]1)c1cccc([N+](=O)[O-])c1", "thermal shift (delta Tm)": "6.9 C (active)"}
{"smiles": "COCCNC(=O)c1nc2c(nnn2Cc2cc(C)ccc2C)c(=O)[nH]1", "thermal shift (delta Tm)": "8.9 C (active)"}
{"smiles": "O=C(c1ccc(N2C(=O)C3CC=C(Cl)CC3C2=O)cc1)N1CCCCC1", "note": "(stereo not given)", "thermal shift (delta Tm)": "3 C (active)"}
{"smiles": "COc1ccc(-c2cc(C(F)(F)F)n3nc(C(=O)N4CCCCC4)cc3n2)cc1OC", "thermal shift (delta Tm)": "3.9 C (active)"}
{"smiles": "Cc1ccc(C)c(Cn2nnc3c(=O)[nH]c(C(=O)NCc4ccco4)nc32)c1", "thermal shift (delta Tm)": "7.5 C (active)"}
{"smiles": "Cc1cccc(-n2cnc3cc(C(=O)N4CCCCC4)ccc32)c1", "thermal shift (delta Tm)": "7.3 C (active)"}
{"smiles": "O=C(c1ccc(COc2ccccc2Br)cc1)N1CCCCC1", "thermal shift (delta Tm)": "7.1 C (active)"}
{"smiles": "O=C(C1CCC(Cn2c(=S)[nH]c3ccccc3c2=O)CC1)N1CCOCC1", "note": "(stereo not given)", "thermal shift (delta Tm)": "6 C (active)"}
{"smiles": "O=C(CCc1ccc(Oc2cc([N+](=O)[O-])cc([N+](=O)[O-])c2)cc1)N1CCCCC1", "thermal shift (delta Tm)": "3.1 C (active)"}
{"target": "15-hydroxyprostaglandin dehydrogenase [NAD(+)] (Homo sapiens) (UniProt P15428)", "assay": "Thermal Shift Assay for Inhibitors of HPGD (15-Hydroxyprostaglandin Dehydrogenase)", "conditions": "Recombinant HPGD thermal shift, SYPRO orange DSF, measured here: delta Tm with NADH cofactor, at 250 µM, stronger effect = higher value", "procedure": "as §1, §2", "units": {"thermal shift (delta Tm)": "C"}}
{"smiles": "O=C(CSc1nc(-c2ccccc2)nn1C(=O)c1ccccc1)Nc1cccc([N+](=O)[O-])c1", "thermal shift (delta Tm)": -7.6}
{"smiles": "Cc1cc(-c2nnc3n2CCCCC3)c(C)n1-c1ccccc1", "thermal shift (delta Tm)": 10.5}
{"smiles": "O=C(c1ccc2c(c1)OCCO2)N1CCCCC1", "thermal shift (delta Tm)": 7.8}
{"smiles": "Cc1ccccc1CSc1nc2ccccc2c(=O)[nH]1", "thermal shift (delta Tm)": 0.4}
{"smiles": "COCCNC(=O)C1CCC(Cn2c(=S)[nH]c3ccccc3c2=O)CC1", "note": "(stereo not given)", "thermal shift (delta Tm)": 4.7}
{"smiles": "Cc1ccc(-c2n[nH]c(=S)n2/N=C/C=C\\c2ccccc2[N+](=O)[O-])cc1", "thermal shift (delta Tm)": 0.2}
{"smiles": "CCN(CC)C(=O)c1sc2nc(-c3cccs3)cc(-c3ccc(Cl)cc3)c2c1N", "thermal shift (delta Tm)": 2.9}
{"smiles": "COc1ccc2cc(C(=O)N3CCCCCC3)sc(=O)c2c1OC", "thermal shift (delta Tm)": 7.8}
{"smiles": "CC1CCCN(C(=O)c2ccc(COc3ccccc3Br)cc2)C1", "note": "(stereo not given)", "thermal shift (delta Tm)": 10.6}
{"smiles": "O=C(c1ccc2c(c1)OCO2)N1CCc2ccccc2C1", "thermal shift (delta Tm)": 4.4}
{"smiles": "Fc1ccccc1CSc1nc2ncc(Br)cc2[nH]1", "thermal shift (delta Tm)": 1.5}
{"smiles": "O=C(CSc1nc2ncc(Br)cc2[nH]1)c1cccc([N+](=O)[O-])c1", "thermal shift (delta Tm)": 1.7}
{"smiles": "COCCNC(=O)c1nc2c(nnn2Cc2cc(C)ccc2C)c(=O)[nH]1", "thermal shift (delta Tm)": 6.6}
{"smiles": "O=C(c1ccc(N2C(=O)C3CC=C(Cl)CC3C2=O)cc1)N1CCCCC1", "note": "(stereo not given)", "thermal shift (delta Tm)": 6.1}
{"smiles": "COc1ccc(-c2cc(C(F)(F)F)n3nc(C(=O)N4CCCCC4)cc3n2)cc1OC", "thermal shift (delta Tm)": 9.6}
{"smiles": "Cc1ccc(C)c(Cn2nnc3c(=O)[nH]c(C(=O)NCc4ccco4)nc32)c1", "thermal shift (delta Tm)": 4.8}
{"smiles": "Cc1cccc(-n2cnc3cc(C(=O)N4CCCCC4)ccc32)c1", "thermal shift (delta Tm)": 13.5}
{"smiles": "O=C(c1ccc(COc2ccccc2Br)cc1)N1CCCCC1", "thermal shift (delta Tm)": 10.6}
{"smiles": "O=C(C1CCC(Cn2c(=S)[nH]c3ccccc3c2=O)CC1)N1CCOCC1", "note": "(stereo not given)", "thermal shift (delta Tm)": 3.9}
{"smiles": "O=C(CCc1ccc(Oc2cc([N+](=O)[O-])cc([N+](=O)[O-])c2)cc1)N1CCCCC1", "thermal shift (delta Tm)": 7.9}
